Structures are written as SMILES. The panel holds about 83,000 compounds, 20% with a hit somewhere; the sample as a whole holds those more often.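 Assay: single dose, 48 h. Readout: percent growth (0 = no net growth; negative = cell death). Active: <10.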 A number with no mark means an inactive call. Calls of active or inactive are those of the source.

Test systems include HCT-15 colon; HT29 colon; SNB-75 CNS; SNB-19 CNS; U251 CNS; PC-3 prostate; SK-MEL-5 melanoma; UACC-62 melanoma; LOX IMVI melanoma; SK-MEL-28 melanoma; EKVX NSCLC; SN12C renal; UO-31 renal; TK-10 renal; ACHN renal; CAKI-1 renal; CCRF-CEM leukemia; MOLT-4 leukemia; SK-MEL-2 melanoma; A498 renal.
Common to all, as to experiment: NCI-60 one-dose screen, 48 h (100 = growth as untreated, 0 = no growth, -100 = all killed)
What all share (settings): 10 µM unless noted

`O=C1/C(=C/c2ccc([N+](=O)[O-])cc2)Oc2ccc(O)cc21`: the growth is 84.3% in the test with HCT-15 colon; 46.8% with HT29 colon; 95.7% with SNB-75 CNS; 90.7% in the test with SNB-19 CNS; 63.6% in the test with U251 CNS; 87.9% in the test with PC-3 prostate. Moreover, the growth with SK-MEL-5 melanoma is 86.8%; with UACC-62 melanoma, 41.4%; in the test with LOX IMVI melanoma it was 60%; in the test with SK-MEL-28 melanoma it was 107%; in the test on EKVX NSCLC it was 91.9%; in the test with SN12C renal, 85.8%. The growth in the test on UO-31 renal is 70.4%; with TK-10 renal it was 17.8%; with ACHN renal, 82.3%; with CAKI-1 renal, 5.52% (active); in the test with CCRF-CEM leukemia, 72.5%; in the test with MOLT-4 leukemia it was 18.7%.
On to `O=C1CC(c2ccsc2)c2snc(-c3ccc(Cl)cc3)c2N1` (stereo not given), for which the growth is 21.9% in the test with HCT-15 colon; 3.6% (active) with HT29 colon; -6.98% (active) in the test with SNB-75 CNS; 64.4% in the test with SNB-19 CNS; 27.7% in the test on U251 CNS; 24% in the test with PC-3 prostate. The growth is 18.1% in the test with SK-MEL-5 melanoma; 30.8% with UACC-62 melanoma; 51.8% in the test with LOX IMVI melanoma; 45.4% in the test with SK-MEL-28 melanoma; 27.3% in the test with SK-MEL-2 melanoma; 54% with SN12C renal. Further, the growth was 48.4% in the test on UO-31 renal; 53% in the test with ACHN renal; 26.6% in the test on CAKI-1 renal; 24.2% with A498 renal; 16.3% in the test on CCRF-CEM leukemia; 14.5% in the test on MOLT-4 leukemia.
On to `CON=C1C[C@]2(C[C@@H]3C[C@@H](C/C=C(\C)C[C@@H](C)/C=C/C=C4\CO[C@@H]5[C@H](O)C(C)=C[C@@H](C(=O)O3)[C@]45O)O2)O[C@H](/C(C)=C/C(C)C)[C@H]1C`, for which the growth with HCT-15 colon is 48.4%; in the test with HT29 colon, 32.4%; with SNB-75 CNS, 140%; with SNB-19 CNS, 63.3%; in the test on U251 CNS, 39.5%; in the test with PC-3 prostate, 13.5%. The growth in the test with SK-MEL-5 melanoma is 65.1%; in the test with UACC-62 melanoma, 70.6%; in the test with LOX IMVI melanoma it was 55.3%; in the test on SK-MEL-28 melanoma, 85.8%; in the test with EKVX NSCLC, 20%; in the test with UO-31 renal, 24%. The growth in the test with TK-10 renal was 81.9%; in the test on ACHN renal, 44.3%; with CAKI-1 renal, 44.8%; in the test with A498 renal it was 38.3%; in the test with CCRF-CEM leukemia it was 38.2%; with MOLT-4 leukemia, -20.4% (active).
For `O=[N+]([O-])c1ccc(C=C2C(Cl)=C(Cl)C(Cl)=C2Cl)cc1`, the growth in the test on HCT-15 colon was 31.4%; in the test with HT29 colon, 30.9%; in the test on SNB-75 CNS, 81.5%; in the test with SNB-19 CNS, 80.6%; in the test with U251 CNS, 20.1%; in the test with PC-3 prostate it was 58.5%. Moreover, the growth was 121% in the test on SK-MEL-5 melanoma; 71.7% in the test with UACC-62 melanoma; 107% with SK-MEL-28 melanoma; 102% in the test with SK-MEL-2 melanoma; 91.6% with EKVX NSCLC; 52.3% in the test with SN12C renal. Further, the growth was -19.8% (active) in the test with UO-31 renal; 28.3% in the test on TK-10 renal; 45.5% with ACHN renal; 53% in the test with CAKI-1 renal; 104% in the test on A498 renal; 15.7% with CCRF-CEM leukemia. For the same molecule, the growth in the test with MOLT-4 leukemia is 5.43% (active).
Consider `Cc1ccc2nc(NC(=O)CSC(=S)N3CCN(C)CC3)sc2c1`, for which the growth with HCT-15 colon is 102%; in the test on HT29 colon, 106%; in the test with SNB-75 CNS, 90.8%; with SNB-19 CNS, 108%; in the test on U251 CNS it was 108%; in the test with PC-3 prostate, 95.6%. In addition, the growth in the test on SK-MEL-5 melanoma was 107%; with LOX IMVI melanoma, -72.3% (active); in the test on SK-MEL-28 melanoma, 116%; in the test on EKVX NSCLC it was 98.1%; with SN12C renal, 100%; in the test with UO-31 renal it was 78.5%. In addition, the growth in the test on ACHN renal was 100%; in the test with A498 renal it was 108%; with MOLT-4 leukemia, 123%.
As for `NC(=O)c1cc(I)ccc1NC(=O)COc1ccc(Cl)cc1Cl`, the growth was 62.8% in the test on HCT-15 colon; 85.1% in the test on HT29 colon; 113% with SNB-75 CNS; 98.7% in the test with SNB-19 CNS; 89.5% in the test with U251 CNS; 86.4% in the test with PC-3 prostate. Besides, the growth in the test on UACC-62 melanoma is 83.1%; in the test with LOX IMVI melanoma, 93.3%; in the test on SK-MEL-28 melanoma, 99.3%; in the test with SN12C renal, 103%; in the test on UO-31 renal, 83.3%; with ACHN renal, 99%. Besides, the growth in the test on CAKI-1 renal was 88.8%; in the test with A498 renal, 73.9%; with CCRF-CEM leukemia it was 81.6%; in the test with MOLT-4 leukemia it was 80.5%.
`C=CC(=O)N1CC2(CC(n3nc(-c4ccc(Oc5ccccc5)cc4)c4c(N)ncnc43)C2)C1`: the growth in the test on HCT-15 colon was 29.2%; with HT29 colon, 31.7%; with SNB-75 CNS, -13.6% (active); with SNB-19 CNS it was 36.6%; in the test on U251 CNS it was 21%; in the test with PC-3 prostate it was 51.3%. In addition, the growth in the test on UACC-62 melanoma was 7.95% (active); with LOX IMVI melanoma, -17.8% (active); with SK-MEL-28 melanoma it was 29%; with SK-MEL-2 melanoma it was 28.6%; in the test with SN12C renal, 17.1%; with UO-31 renal it was 15.2%. The growth was 5.33% (active) with ACHN renal; 8.28% (active) with CAKI-1 renal; -71.7% (active) with A498 renal; 54.3% in the test on CCRF-CEM leukemia; 17% in the test with MOLT-4 leukemia.
For `C[C@@H](Oc1cc(-c2cnn(C3CC4(CNC4)C3)c2)cnc1N)c1c(Cl)ccc(F)c1Cl`, the growth with HCT-15 colon was 35.4%; in the test on HT29 colon it was -11.9% (active); in the test with SNB-75 CNS it was 25.1%; in the test with SNB-19 CNS, 96.7%; in the test with U251 CNS, 61.8%; with PC-3 prostate, 24.7%. Moreover, the growth in the test with UACC-62 melanoma was 53%; in the test with LOX IMVI melanoma it was 11.5%; in the test with SK-MEL-28 melanoma it was 58.9%; with SN12C renal, 22.9%; with UO-31 renal, 51.5%; in the test on ACHN renal, 48.6%. For the same molecule, the growth was 65.7% in the test with CAKI-1 renal, 24% in the test with A498 renal, 24% in the test with CCRF-CEM leukemia and 0.522% (active) with MOLT-4 leukemia.
With `COc1cccc(C2CC(=O)Nc3cc4c(cc32)OCO4)c1OC` (stereo not given), the growth was 89.4% in the test on HCT-15 colon; 90.6% in the test with HT29 colon; 76.3% with SNB-75 CNS; 101% in the test with SNB-19 CNS; 85.6% in the test with U251 CNS; 94.2% with PC-3 prostate. Besides, the growth was 96.1% in the test on UACC-62 melanoma; 96.5% in the test on LOX IMVI melanoma; 111% with SK-MEL-28 melanoma; 110% in the test on EKVX NSCLC; 103% in the test with SN12C renal; 72.4% in the test on UO-31 renal. Besides, the growth is 87% in the test on TK-10 renal; 91.8% in the test with ACHN renal; 78.4% in the test with CAKI-1 renal; 77.6% with A498 renal; 82.1% in the test with CCRF-CEM leukemia; 87.1% in the test on MOLT-4 leukemia.

Source of the values: PubChem BioAssay (NCI).
